Consider 3 substances from publication PMC12350791.

Sequence of HNRNPR, O43390 (O43390 whole entry): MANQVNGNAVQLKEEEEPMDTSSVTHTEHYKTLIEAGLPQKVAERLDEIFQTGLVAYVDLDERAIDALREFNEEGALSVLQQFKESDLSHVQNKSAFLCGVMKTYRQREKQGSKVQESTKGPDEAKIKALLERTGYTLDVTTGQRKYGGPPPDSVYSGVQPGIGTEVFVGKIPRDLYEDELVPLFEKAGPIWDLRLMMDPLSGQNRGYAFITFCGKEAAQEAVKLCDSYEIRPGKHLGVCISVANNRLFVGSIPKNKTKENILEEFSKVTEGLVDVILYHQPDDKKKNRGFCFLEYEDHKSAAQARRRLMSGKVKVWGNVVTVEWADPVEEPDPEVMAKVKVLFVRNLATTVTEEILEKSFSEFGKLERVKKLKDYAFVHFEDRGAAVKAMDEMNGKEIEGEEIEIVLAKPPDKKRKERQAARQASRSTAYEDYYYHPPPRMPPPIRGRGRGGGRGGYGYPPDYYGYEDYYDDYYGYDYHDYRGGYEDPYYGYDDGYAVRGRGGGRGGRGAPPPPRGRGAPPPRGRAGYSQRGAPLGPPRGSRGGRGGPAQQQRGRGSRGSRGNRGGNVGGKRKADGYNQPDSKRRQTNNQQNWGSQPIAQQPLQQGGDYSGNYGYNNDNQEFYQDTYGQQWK
Sequence of GART, P22102 (P22102 whole entry): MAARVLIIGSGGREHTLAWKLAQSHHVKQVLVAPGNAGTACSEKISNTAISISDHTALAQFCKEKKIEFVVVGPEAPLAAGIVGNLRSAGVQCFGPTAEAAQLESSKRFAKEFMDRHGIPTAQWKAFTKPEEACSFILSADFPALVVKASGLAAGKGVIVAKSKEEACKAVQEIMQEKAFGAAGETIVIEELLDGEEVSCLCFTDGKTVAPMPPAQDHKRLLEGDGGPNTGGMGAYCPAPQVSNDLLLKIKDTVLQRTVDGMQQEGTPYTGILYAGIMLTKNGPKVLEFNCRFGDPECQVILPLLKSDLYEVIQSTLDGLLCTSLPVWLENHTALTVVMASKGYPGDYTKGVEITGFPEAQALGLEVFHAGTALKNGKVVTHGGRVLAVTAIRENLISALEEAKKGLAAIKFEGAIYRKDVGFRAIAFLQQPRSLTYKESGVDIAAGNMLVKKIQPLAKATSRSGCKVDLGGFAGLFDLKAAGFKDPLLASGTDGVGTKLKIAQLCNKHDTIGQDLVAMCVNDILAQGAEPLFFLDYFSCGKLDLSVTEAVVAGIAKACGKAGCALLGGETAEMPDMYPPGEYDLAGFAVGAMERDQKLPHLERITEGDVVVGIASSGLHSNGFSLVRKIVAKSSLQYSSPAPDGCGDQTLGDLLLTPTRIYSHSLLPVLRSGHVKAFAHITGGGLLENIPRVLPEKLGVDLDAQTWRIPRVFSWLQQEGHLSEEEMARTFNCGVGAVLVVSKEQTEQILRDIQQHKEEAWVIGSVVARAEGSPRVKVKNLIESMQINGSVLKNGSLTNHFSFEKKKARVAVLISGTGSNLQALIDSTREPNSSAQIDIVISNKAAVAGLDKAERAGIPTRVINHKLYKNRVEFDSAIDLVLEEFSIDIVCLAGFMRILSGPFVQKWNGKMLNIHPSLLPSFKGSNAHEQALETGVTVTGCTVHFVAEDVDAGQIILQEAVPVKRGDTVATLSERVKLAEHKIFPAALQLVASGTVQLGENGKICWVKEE
Sequence of HNRNPDL, O14979 (O14979 whole entry): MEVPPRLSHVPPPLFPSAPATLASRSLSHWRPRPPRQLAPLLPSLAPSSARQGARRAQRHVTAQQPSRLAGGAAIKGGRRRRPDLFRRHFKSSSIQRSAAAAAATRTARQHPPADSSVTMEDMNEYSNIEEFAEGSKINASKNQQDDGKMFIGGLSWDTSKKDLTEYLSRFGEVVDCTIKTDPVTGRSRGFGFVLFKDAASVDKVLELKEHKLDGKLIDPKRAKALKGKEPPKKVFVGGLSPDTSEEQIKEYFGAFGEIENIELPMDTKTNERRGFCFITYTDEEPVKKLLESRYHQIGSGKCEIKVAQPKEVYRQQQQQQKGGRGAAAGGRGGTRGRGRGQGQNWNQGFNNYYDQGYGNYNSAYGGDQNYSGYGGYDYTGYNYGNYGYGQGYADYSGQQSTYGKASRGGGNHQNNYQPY

The target in this experiment is HNRNPU (UniProt Q00839). In words: cross-linking mass spectrometry. The settings on record: DSBSO, in cells or nuclear extract, not told apart.
Sequence of HNRNPU (Q00839 whole entry): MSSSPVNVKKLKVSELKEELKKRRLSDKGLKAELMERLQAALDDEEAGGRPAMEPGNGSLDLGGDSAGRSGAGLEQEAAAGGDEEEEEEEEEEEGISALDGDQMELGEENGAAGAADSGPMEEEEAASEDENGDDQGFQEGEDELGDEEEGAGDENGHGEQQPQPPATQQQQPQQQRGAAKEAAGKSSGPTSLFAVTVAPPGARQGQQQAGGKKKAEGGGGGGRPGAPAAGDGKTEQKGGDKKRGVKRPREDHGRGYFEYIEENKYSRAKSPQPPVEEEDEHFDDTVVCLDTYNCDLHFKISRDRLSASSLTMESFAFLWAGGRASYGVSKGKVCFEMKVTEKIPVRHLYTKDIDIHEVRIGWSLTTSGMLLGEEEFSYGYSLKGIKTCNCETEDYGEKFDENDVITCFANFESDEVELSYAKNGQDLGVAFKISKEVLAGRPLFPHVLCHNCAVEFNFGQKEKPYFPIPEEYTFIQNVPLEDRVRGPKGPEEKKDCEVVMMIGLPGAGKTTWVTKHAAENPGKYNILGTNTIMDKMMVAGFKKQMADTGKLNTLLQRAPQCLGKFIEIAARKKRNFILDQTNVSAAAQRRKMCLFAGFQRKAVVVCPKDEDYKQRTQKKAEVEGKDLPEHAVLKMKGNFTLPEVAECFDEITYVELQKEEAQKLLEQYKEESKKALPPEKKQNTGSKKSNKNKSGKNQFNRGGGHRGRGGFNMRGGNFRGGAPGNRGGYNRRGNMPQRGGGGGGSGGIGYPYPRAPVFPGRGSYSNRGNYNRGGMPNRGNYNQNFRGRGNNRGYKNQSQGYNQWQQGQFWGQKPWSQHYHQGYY
With HNRNPDL, O14979, the cross-linked residues result is on record as “K302 - K352”.

Consider HNRNPR, O43390, for which the cross-linked residues entry is recorded as “K359 - K181”.

Consider GART, P22102, for which the cross-linked residues result is listed as “K251 - K331”.
